The subject of assay [1] is FYN. The settings on record: concentration: 1 μM,replicates: in singlicate; n = 1.
In assay [2] the test system is GAK. The settings on record: concentration: 1 μM,replicates: in singlicate; n = 1.
Assay [3] concerns T1, GCN2(Kin.Dom.2,S808G).
T1 construct: gene EIF2AK4
Particulars: concentration: 1 μM,replicates: in singlicate; n = 1.

For assay [4], the system named is GRK1. The settings on record: concentration: 1 μM,replicates: in singlicate; n = 1.
Assay [5] has as its system T2, GRK2.
T2 construct: gene ADRBK1
Particulars: concentration: 1 μM,replicates: in singlicate; n = 1.

The test system of assay [6] is T3, GRK3.
T3 construct: gene ADRBK2
The settings on record: concentration: 1 μM,replicates: in singlicate; n = 1.

Assay [7] concerns GRK4. The settings on record: concentration: 1 μM,replicates: in singlicate; n = 1.
Assay [8] relates to GRK7. The settings on record: concentration: 1 μM,replicates: in singlicate; n = 1.
For assay [9], the system named is GSK3A. The settings on record: concentration: 1 μM,replicates: in singlicate; n = 1.
Assay [10] relates to GSK3B. Particulars: n = 1.
Where [11] appears, read: concentration: 1 μM,replicates: in singlicate.

Molecules are shown by their SMILES. Where two headings read alike, the source gives them in different places.
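Further: KINOMEscan kinase panel screen.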

As to `CN(c1ccccc1CNc1nc(Nc2ccc3c(c2)CC(=O)N3)ncc1C(F)(F)F)S(C)(=O)=O`, the “%Inh” value in [1] amounted to 0%; in [2], 45%; in [3] it was 0%; in assay [4], 12%; in assay [5] it was 0%; in assay [6], 0%. Also, the “%Inh” value in assay [7] stood at 7%; in assay [8] it was 47%; in assay [9] it was 64%; in [10] (setting [11]), 0%.

Take `Cc1ccc(CC(=O)N2CCc3cc(-c4cn(C)c5ncnc(N)c45)ccc32)cc1` [GSK2634758]: the “%Inh” value in assay [1] came out at 41%; in assay [2] it was 34%; in assay [3], 42%; in assay [4], 0%; in assay [5] it was 0%; in assay [6] it was 24%. The “%Inh” value in assay [7] amounted to 0%; in assay [8], 0%; in assay [9], 9%; in assay [10] (setting [11]), 0%.

Consider `CCn1c(-c2nonc2N)nc2cncc(CNC3CCNCC3)c21.Cl` [SB-747651], for which the “%Inh” value was 43% in [1]; 19% in [2]; 6% in assay [3]; 5% in assay [4]; 0% in assay [5]; 59% in [6]. The “%Inh” value in assay [7] came out at 0%; in assay [8], 0%; in assay [9], 37%; in [10] (setting [11]) it was 24%.

With `C[C@@H]1CCN(C(=O)N2CCCC2)C[C@@H]1N(C)c1ncnc2[nH]ccc12`, the “%Inh” value in assay [1] worked out at 59%; in assay [2] it was 0%; in [3] it was 1%; in assay [4] it was 17%; in [5] it was 25%; in assay [6], 36%. Further, the “%Inh” value in [7] is given as 17%; in [8], 8%; in [9], 2%; in assay [10] (setting [11]) it was 26%.

As for `CN1CCN(CCNc2nc3cc(Oc4ccc(NC(=O)Nc5cc(C(F)(F)F)ccc5F)cc4)ccc3[nH]2)CC1.Cl.Cl` [GW768504], the “%Inh” value in assay [1] worked out at 0%; in assay [2], 0%; in [3] it was 24%; in assay [4], 0%; in assay [5], 0%; in [6], 0%. Besides, the “%Inh” value came to 17% in assay [7], 0% in assay [8], 20% in assay [9] and 0% in [10] (setting [11]).

In the case of `CC(C)c1nc(-c2cccc(NS(=O)(=O)c3ccccc3)c2)c(-c2ccnc(Nc3ccc4c(c3)CN(C)CC4)n2)s1` [GSK1649598], the “%Inh” value in [1] is 98.7%; in [2], 87%; in assay [3] it was 100%; in assay [4] it was 0%; in [5], 0%; in assay [6], 0%. Further, the “%Inh” value turned out to be 0% in assay [7], 0% in assay [8], 61% in assay [9] and 24% in assay [10] (setting [11]).

Consider `COc1cccc(OC)c1C(=O)Nc1cccc(-c2nn3ccccc3c2-c2ccnc(Nc3cccc(F)c3)n2)c1` [GSK361065], for which the “%Inh” value is recorded as 22% in [1]; 6% in assay [2]; 0% in [3]; 0% in [4]; 0% in assay [5]; 0% in assay [6]. Also, the “%Inh” value in assay [7] turned out to be 0%; in assay [8] it was 17%; in [9], 24%; in assay [10] (setting [11]), 0%.

For the molecule `FC(F)(F)c1cc(Br)cc(Nc2nccc(-c3cnn4ncccc34)n2)c1` [GW810578], the “%Inh” value is on record as 0% in assay [1]; 20% in assay [2]; 12% in [3]; 7% in [4]; 14% in assay [5]; 8% in [6]. The “%Inh” value in [7] came to 0%; in assay [8] it was 10%; in assay [9], 90.4%; in assay [10] (setting [11]) it was 89%.

Turning to `CCCC(=O)Nc1n[nH]c2ncccc12` [SB-601436], the “%Inh” value stood at 0% in assay [1]; 0% in assay [2]; 0% in assay [3]; 13% in assay [4]; 0% in assay [5]; 0% in assay [6]. Besides, the “%Inh” value in [7] worked out at 0%; in assay [8], 11%; in assay [9], 38%; in [10] (1 µM) it was 9%.

For the molecule `O=C(NCC1CC1)c1ccc(-c2cc(C(=O)NC3CC3)ccc2F)cc1` [GW810445], the “%Inh” value in assay [1] came to 0%; in [2], 0%; in assay [3], 0%; in [4], 1%; in assay [5], 19%; in assay [6], 0%. The “%Inh” value in [7], in assay [8], in assay [9] and in assay [10] (setting [11]) was 0% in each case.

Regarding `O=C(Nc1ccccc1)c1cccc(Oc2ccc3nccn3n2)c1`, the “%Inh” value worked out at 1% in [1]; 8% in assay [2]; 0% in assay [3]; 0% in assay [4]; 0% in assay [5]; 26% in assay [6]. Besides, the “%Inh” value in [7], in [8], in [9] and in [10] (setting [11]) was 0% throughout.

On to `Cn1ccc2ncnc(Oc3ccc(NC(=O)Nc4cccc(C(F)(F)F)c4)c(Cl)c3)c21`, for which the “%Inh” value is listed as 0% in assay [1]; 1% in [2]; 21% in assay [3]; 32% in [4]; 0% in assay [5]; 0% in assay [6]. Besides, the “%Inh” value came out at 0% in [7], 0% in assay [8], 28% in assay [9] and 0% in [10] (setting [11]).

As to `CS(=O)(=O)Nc1ccc(-c2ccnc3[nH]ccc23)cc1` [GSK993273], the “%Inh” value in assay [1] was 0%; in [2], 26%; in assay [3], 0%; in assay [4] it was 18%; in assay [5], 0%; in assay [6], 22%. Also, the “%Inh” value in assay [7] is recorded as 71%; in [8], 76%; in [9] it was 0%; in assay [10] (setting [11]), 17%.

On to `Cc1ccc2c(-c3ccnc(Nc4ccc(C(F)(F)F)cc4)n3)cnn2n1` [GW819776], for which the “%Inh” value came to 9% in assay [1]; 0% in [2]; 3% in assay [3]; 28% in [4]; 0% in assay [5]; 3% in [6]. In addition, the “%Inh” value in assay [7] came to 21%; in assay [8] it was 0%; in assay [9], 74%; in [10] (setting [11]), 36%.

In the case of `Cc1ccn2nc(-c3ccc(F)cc3)c(-c3ccncc3)c2c1.Cl` [GW457859], the “%Inh” value is given as 0% in assay [1]; 0% in assay [2]; 0% in [3]; 0% in assay [4]; 0% in assay [5]; 40% in [6]. The “%Inh” value was 0% in assay [7], 59% in assay [8], 9% in assay [9] and 0% in assay [10] (setting [11]).

Turning to `CCn1c(-c2nonc2N)nc2cncc(Br)c21` [SB-738004], the “%Inh” value in assay [1] worked out at 0%; in assay [2], 17%; in assay [3], 0%; in [4], 32%; in [5] it was 12%; in assay [6], 69%. Further, the “%Inh” value in [7] came out at 0%; in assay [8], 16%; in assay [9], 29%; in assay [10] (setting [11]), 40%.

These data come from paper PMC5540273 (PLoS ONE, 2017).
